# Screening data from PubChem BioAssay.
# RTF Ca sens inh = cardiac RTF calcium sensitivity inhibitors, primary screen, biochemical, IANBD-TnC fluorescence, EC70 calcium; Troponin I, cardiac muscle (Homo sapiens) + Troponin T, cardiac muscle (Homo sapiens) + …; IANBD-labeled cardiac RTF, Ca2+ fluorescence; inhibition, % at 7.15 µM; hit rate 0.12% among 340,000;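 active = inhibition above the mean inhibition of all tested compounds plus 3 SD, cut at about 17% in these data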;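 note: assay run at fixed EC70 calcium of 1.6 mM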
# cardiac RTF act = cardiac RTF calcium sensitivity activators, primary screen, biochemical, IANBD-TnC fluorescence, EC20 calcium; Troponin I, cardiac muscle (Homo sapiens) + Troponin T, cardiac muscle (Homo sapiens) + …; IANBD-labeled TnC RTF fluorescence at EC20 calcium; 0% EC20 calcium, 100% full calcium; activation, % at 7.2 µM; hit rate 0.24% among 340,000;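 active = activation above the mean over all tested compounds plus 3 SD, cut at about 30% in these data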;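 note: rise in fluorescence read as greater calcium sensitivity of cardiac thin filaments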
# CRFR2-BP antag = antagonists of CRF-BP/CRF-R2 complex, primary screen, cell-based, HEK293, calcium dye fluorescence, uHTS; hit rate 0.59% among 350,000; inhibition, % at 11.8 µM; AID 588475, 2011; CRF-induced calcium fluorescence;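 active = inhibition of the ligand-induced calcium signal above about 50% at the single tested concentration, limit read from the data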
# CRFBP-R2 agonist = agonists of CRF-BP/CRF-R2 complex, primary screen, cell-based, HEK293, calcium dye fluorescence, uHTS | calcium dye fluorescence (FLIPR); percent of saturating CRF peptide response | activation, % at 13.2 µM | hit rate 0.46% among 350,000;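 active = activation of at least 50%, plus an integration ratio under a set limit after plate pattern correction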;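 note: plate controls were neutral control wells without compound for no effect and CRF at EC100 for full effect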
# IDE cell inh = human IDE inhibitors in live cells, primary screen, fluorescence polarization, HEK cells, FAbetaB substrate. hit rate 0.41% among 320,000. inhibition, % at 5.59 µM. FAbetaB cleavage. Insulin-degrading enzyme (Homo sapiens), P14735;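 active = percent inhibition above the average of all tested compounds plus 3 SD, set per screening campaign, cut at about 16% in these data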;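 note: IDE supplied by intact live HEK cells; FP after avidin binding of uncleaved biotin substrate so inhibition keeps polarization high; 0% = DMSO wells and 100% = 60 µM reference IDE inhibitor Ii1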
# IDE act = human IDE activators in live cells, primary screen, fluorescence polarization, HEK cells, FAbeta-B substrate. Insulin-degrading enzyme (Homo sapiens), P14735. FAbeta-B cleavage; 0% vehicle, 100% cell-free pure enzyme wells. activation, % at 5.96 µM. hit rate 0.073% among 340,000. AID 493087, 2011;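 active = activation above the mean of all tested compounds plus 3 SD, set per screening campaign, cut at about 17% in these data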
# IDE cell inh cf = human IDE inhibitors in live cells, confirmation, fluorescence polarization, HEK cells, FAbetaB substrate | shares compounds with IDE cell inh | FAbetaB cleavage | inhibition, % at 5.59 µM | hit rate 51% among 1,200;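 active = mean inhibition across triplicate wells above the cutoff set by the earlier primary insulin-degrading enzyme screen, cut at about 16% in these data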;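 note: 0% = DMSO wells and 100% = 60 µM reference IDE inhibitor Ii1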
# HEK cytotox = cytotoxicity in HEK cells, cytotoxicity control for IDE inhibitor project, cell-based, luminescence | shares compounds with IDE cell inh | HEK293 cytotoxicity, ATP luminescence | inhibition, % at 5.59 µM | hit rate 28% among 1,200 | AID 449730, 2010; in the data active = inhibition above about 22%;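 note: 0% = vehicle wells and 100% = reference cytotoxic drug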
# Starred values were filed as active, the others as inactive; i = inactive; nt = no result shown; + = active, no number. Rows were chosen to be rich in hits. Some 1.5% of all compounds tested hit in one or more screens of this group.
SMILES,RTF Ca sens inh,cardiac RTF act,CRFR2-BP antag,CRFBP-R2 agonist,IDE cell inh,IDE act,IDE cell inh cf,HEK cytotox
COc1cc(N=c2ssnc2Cl)cc(OC)c1,-4,8,-19,4,-1,-10,nt,nt
Nc1ccc(-c2c3ccc(=O)cc-3oc3cc(O)ccc23)c(C(=O)O)c1,i,+,-169,232*,49*,-13,28*,4
CN1C(=O)CSc2ccc(NC(=O)NCCC3=CCCCC3)cc21,-2,-16,-16,0,17*,-14,10,19
CCOC(=O)/C(C#N)=C/C=C1\C=Cc2ccccc2N1CC,-6,-1,-13,0,12,-33,nt,nt
Cc1cc(C)cc(NC(=O)Cc2ccc(NC3=NC4CS(=O)(=O)CC4S3)cc2)c1 (centres undefined),-2,-4,11,-1,9,-14,nt,nt
CC1(C)CC(=O)C/C(=N\NC(=O)Cc2ccccc2)C1,-8,4,-2,2,5,4,nt,nt
CN1CCC/C1=C/C=C1\SC(=S)NC1=O,i,471*,-132,149*,76*,-72,69*,7
Cc1c(C(=O)Nc2ccc(-c3nnc4n3CCCCC4)cc2)oc2c1ccc1ccccc12,-1,-10,-25,1,23*,-12,13,39*
CCCN1C=CC(=CC=C(C#N)C#N)C=C1,-48,42*,-61,94*,39*,-32,47*,6
Cc1onc(-c2c(F)cccc2Cl)c1C(=O)Nc1cccc(S(=O)(=O)NC2=NCCC2)c1,-9,3,1,1,2,-2,nt,nt
O=C(CCC(=O)c1ccc(-c2ccccc2)cc1)Nc1cccnc1,1,4,-10,2,17*,-9,2,15
Cc1nnsc1C(=O)N/N=C/c1ccccc1,-9,1,-10,0,-4,7,nt,nt
CC1CCN(c2ccc3c(c2)S(=O)(=O)c2cccc(C(=O)NCc4cccc(F)c4)c2C3=O)CC1,-98,164*,-29,92*,24*,-13,32*,23*
CN(C)C=Nc1c(Br)cc(Br)c2nonc12,-56,32*,-66,109*,26*,-31,62*,7
Nc1c(C(=O)NCCc2ccccc2)sc2nc(N3CCOCC3)c3c(c12)CCCC3,6,2,17,-1,17*,-18,0,29*
CCOC(=O)C1CCCN(C2=NC(=O)/C(=C/c3ccc(OC)cc3)S2)C1 (centres undefined),-2,5,-1,-1,2,4,nt,nt
COCCn1c(=NC(C)=O)sc2cc([N+](=O)[O-])ccc21,0,0,13,-2,4,4,nt,nt
COc1ccc(S(=O)(=O)N2CCN(c3cnccn3)CC2)cc1OC,-9,-4,7,7,6,-1,nt,nt
Cc1ccc(NC(=O)CSc2nnc(CN3CCOCC3)n2C)cc1C,-5,3,-13,3,19*,-23,18*,3
CCCCNC(=O)N1CCN(c2ccnc3cc(Cl)ccc23)CC1,-3,-2,-7,1,19*,-18,11,18
CCOC(=O)C1=C(C)N=c2s/c(=C\c3ccc(OCC(=O)O)cc3)c(=O)n2C1c1ccccc1 (centres undefined),-1,2,8,2,1,4,nt,nt
